# Screening data as filed in PubChem BioAssay.
# DRD3 antagonist – qHTS of D3 Dopamine Receptor Antagonist: qHTS | actives 2.5% (n = 360,000) | D3R cells, DiscoveRx beta-arrestin luminescence, antagonist mode; active compounds read low | AID 652054, 2013 | max response, negative = inhibition, %; in the data active = max response below about -50%; inconclusive = no clear call, values can overlap the other calls; also: % is scaled to controls: 0 for no effect and ±100 for the full control effect
#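 Cells plated overnight at 1500 cells/well, then exposed to library compounds with dopamine controls for 90 minutes at 37 degrees C. DiscoveRx reagent added for 30–60 minutes at room temperature; luminescence read, quantitative HTS format.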
# GLP1R ag – qHTS of GLP-1 Receptor Agonists | Potency, µM (highest dose often 45.6 µM), inactives show at the top dose activation, actives largely listed as activators | HEK293 GLP-1R CRE-luciferase, luminescence, 4-6 h; cells express a hypersensitive GLP-1R form | Glucagon-like peptide 1 receptor (Homo sapiens), P43220 | actives 0.007% (n = 380,000) | AID 624172, 2012; also: potency is read from the fitted curve at half-maximal effect; % of control where 0% means no effect
# Target sequence (P43220 whole entry, looked up): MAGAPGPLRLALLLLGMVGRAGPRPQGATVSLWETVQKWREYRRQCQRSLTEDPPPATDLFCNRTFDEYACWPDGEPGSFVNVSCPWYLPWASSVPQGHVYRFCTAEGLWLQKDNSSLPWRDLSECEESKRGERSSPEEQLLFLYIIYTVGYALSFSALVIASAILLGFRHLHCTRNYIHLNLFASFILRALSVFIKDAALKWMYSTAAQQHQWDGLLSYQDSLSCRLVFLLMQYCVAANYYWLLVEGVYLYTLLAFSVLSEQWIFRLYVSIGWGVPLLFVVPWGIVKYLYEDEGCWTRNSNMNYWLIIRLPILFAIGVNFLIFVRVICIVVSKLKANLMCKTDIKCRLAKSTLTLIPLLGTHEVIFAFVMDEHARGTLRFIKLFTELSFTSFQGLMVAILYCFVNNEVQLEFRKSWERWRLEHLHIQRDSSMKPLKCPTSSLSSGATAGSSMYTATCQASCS
# GLP-1R inv ag – qHTS of GLP-1 Receptor Inverse Agonists (Inhibition Mode); HEK293 GLP-1R CRE-luciferase, luminescence, 24 h; GLP-1R form is constitutively active; Glucagon-like peptide 1 receptor (Homo sapiens), P43220; AID 624417, 2012; actives 1.6% (n = 410,000); Potency, µM (doses to about 38.3 µM), for inactives: at the top dose activity change, negative = inhibition, usual class: inhibitors; also: potency is read from the fitted curve at half-maximal effect; % is scaled to controls: 0 for no effect and ±100 for the full control effect; nearly all actives have a fitted effect of over 55% in size
#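 Stable HEK293 clone (constitutively active GLP-1R + cAMP-response luciferase); 200 cells/uL plated, 12 h pre-culture, compound 24 hr, 37 deg C/5% CO2; detection reagent 12 min RT; luminescence.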
# DRD3 agonist – qHTS of D3 Dopamine Receptor Agonist: qHTS; D3R DiscoveRx beta-arrestin cells, luminescence, 90 min; AID 652048, 2013; D(3) dopamine receptor (Homo sapiens), P35462; actives 0.58% (n = 410,000); max activation, %; in the data active = max activation above about 30%; also: 0% is about no effect
#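 Agonist-mode cell screen: cells plated at 1500/well and incubated overnight at 37 °C, then exposed to library compounds for 90 min at 37 °C. Detection reagent was added for 30–60 min at room temperature, and luminescence was read.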
# * hit, by the source's call; ? = inconclusive; nt = no result given. Compounds with a hit are over-represented: about 4.3% of the library has one in this group of screens. Unless noted, calls follow the shape of the dose curve; as a rule, active = well fitted curve in the direction sought with a large enough effect; inconclusive = small, poorly fitted or top-dose-only effect, or another doubt; inactive = no such curve, though single readings can be large; an effect the other way counts as inactive or inconclusive.
SMILES,DRD3 antagonist,GLP1R ag,GLP-1R inv ag,DRD3 agonist
CCOc1ccc(Br)cc1S(=O)(=O)Nc1ccc(C(=O)Nc2ccccc2OC)cc1,-51*,9%,?,-22
CCOc1ccc(CNC(=O)Cn2c(=O)c3cccn3c3ccc(F)cc32)cc1,nt,nt,14%,-5
NC(N)=NS(=O)(=O)c1ccc(N)cc1,-54*,0%,-4%,-90
C=CCC[C@H](Cc1ccc(F)cc1)C(=O)OC[C@@H](Cc1c[nH]c2ccccc12)NC(=O)[C@H](CC=C)CC(=O)N(CCO)Cc1ccccc1,2,-5%,2.8µM*,-2
C/C(=C\c1ccc(N)cc1)c1nc2ccccc2[nH]1,-19,17%,14%,0
CCCCn1c(SCC(=O)c2ccccc2)nc2ccsc2c1=O,27,5%,?,59*
CCc1ccc2[nH]c(=O)c(CN(Cc3ccccc3)C(=O)Nc3ccccc3OC)cc2c1,-7,11%,3.5µM*,0
CCN1CCN(c2nc3ccccc3n3cnnc23)CC1,-70*,-5%,-6%,-22
NC(=O)CC[C@@H]1NC(=O)[C@H](Cc2ccccc2)NC(=O)[C@H](Cc2ccc(O)cc2)NC(=O)CCSSC[C@@H](C(=O)N2CCC[C@H]2C(=O)N[C@@H](CCCN=C(N)N)C(=O)NCC(N)=O)NC(=O)[C@H](CC(N)=O)NC1=O,nt,nt,nt,-7
O=C(NCC(c1cccs1)N1CCOCC1)c1cn(-c2ccccc2)nc1-c1ccc(Cl)cc1 (configuration not stated),-10,-9%,-16%,-7
O=S(=O)(c1cc(F)ccc1F)N1CCC2(CC1)OCCO2,10,-5%,7%,-11
O=C(COC(=O)c1ccc([N+](=O)[O-])o1)NCCCc1ccccc1,-51*,-6%,-6%,4
O=C1CC(c2ccccc2)CC2=C1CN(C1CCCCC1)CN2 (configuration not stated),-79*,2%,0%,-3
CCCC(=O)OC/C(O)=C(\C#N)c1nc2ccccc2[nH]1,-10,8%,?,2
COc1cccc(NC(c2nnc(-c3ccccc3)o2)c2ccc(F)cc2Cl)c1 (configuration not stated),nt,nt,?,12
O=S(=O)(NC1CCCCC1N1CCC(O)CC1)c1ccccc1 (configuration not stated),4,-1%,30%,1
CCN(CC)C(=O)CSC1=Nc2ccccc2C2=NC(c3ccccc3)C(=O)N12 (configuration not stated),-62*,4%,0%,0
COc1c(C)cc(C(=O)C2CCCN(Cc3cnc(N4CCOCC4)s3)C2)cc1C (configuration not stated),-13,0%,?,-7
CCOc1ccc(C(=O)CCN2CCCCCC2)cc1,-22,-14%,-26%,-11
COc1ccc(NC(=O)c2cc(C3CCCCN3C(=O)C3CC3)on2)c(C)c1 (configuration not stated),-111*,-1%,-19%,-23
COc1ccc(Br)cc1C(=O)Nc1cccc2ccc(C)nc12,nt,nt,4%,-10
CCS(=O)(=O)c1ncc(Cl)c(C(=O)Nc2ccccc2OC)n1,-64*,-3%,130%,-10
O=C(COCc1ccccc1)N[C@@H]1c2ccccc2CC[C@@H]1OCc1ccccc1,-10,-1%,?,-21
NC(=O)CN1CCN(c2cccc(Cl)c2)CC1,1,0%,4%,7
O=c1n(CCCN2CCN(c3cccc(Cl)c3)CC2)nc2ccccn12,-93*,-2%,1%,-72
SMILES,DRD3 antagonist,GLP1R ag,GLP-1R inv ag,DRD3 agonist
O=C(NC(c1ccc(Cl)cc1)c1cnccn1)C1CCN(CCOc2ccc(F)cc2)CC1 (configuration not stated),?,2%,?,-26
C/C(CC(=O)NCc1ccco1)=N\NC(=O)COc1ccc(C)cc1,0,6%,-1%,-17
CCOC(=O)[C@H](CCc1ccccc1)N[C@H]1CCCN2CCC[C@@H](C(=O)O)N2C1=O,nt,1%,nt,-11
CCN(CC)CCNC(=O)c1cc2c(-c3ccc(Cl)cc3)nn(C)c2s1,?,-7%,5.6µM*,-16
COc1ccccc1-c1nnc2sc(COc3ccc(Cl)cc3)nn12,-52*,0%,?,1
COc1ccc(-c2nc(CS(=O)CC(=O)NC(C)CCc3ccccc3)c(C)o2)cc1OC (configuration not stated),-2,27%,31%,-2
